SMILES strings stand for the structures. Inconclusive results are not listed. Where a call stands in place of a potency, no number is given. Activity calls are given as the source filed them. The call rests on the fitted dose curve; in most records, active means well fitted cell-killing curve with a large enough effect in the repeat runs; inconclusive means weak or mixed curves, or effect the other way; inactive means flat fitted curve, though single readings scatter.
Potency means the concentration at half of the fitted maximal effect.

This test in a line: cAMP Responsive Elements (CRE) small molecule agonists, cell-based qHTS assay: qHTS cell viability counter screen (AID 2060914). Further: nearly all actives have a fitted effect of over 50% in size. To be noted: CRE-bla HEK293T viability, CellTiter-Glo luminescence, 5 h; series mostly up to 92.4 µM. Put shortly:
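HEK 293T CRE-bla; DMEM + 10% dialyzed FBS, 25 mM HEPES; 18 h pre-incubation; compound 3 h, 37 °C/5% CO2; CellTiter-Glo added after reporter read; luminescence after 30 min RT.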
(Quantitative high-throughput screening tests each substance at several concentrations.)
Regarding `Clc1ccccc1`, the Potency entry is “inactive”.
`ClCc1ccccc1`: the Potency entry was “inactive”.
Turning to `CCC(C)c1cccc(C(C)CC)c1O` (stereo not drawn), the Potency result was “inactive”.
As for `CN(C)CCc1c[nH]c2ccccc12`, the entry is “inactive”.
For `CC(C)(C)c1ccc(OP(=O)(Oc2ccccc2)Oc2ccccc2)cc1`, the Potency entry is “inactive”.
Regarding `CCCCP(CCCC)CCCC`, the Potency entry was “inactive”.
As to `NC1CCC(CC2CCC(N)CC2)CC1` (stereo not drawn), the Potency result was “inactive”.
Turning to `C[C@]12CCC(=O)C[C@@H]1CC[C@@H]1[C@@H]2CC[C@]2(C)[C@@H](O)CC[C@@H]12`, the Potency entry is “inactive”.
With `N#CCBr`, the Potency result is “inactive”.
Consider `CNC(=O)Oc1cccc2c1OC(C)(C)O2`, for which the Potency result is “inactive”.
`CCN(CC)c1nc(C)cc(OP(=S)(OC)OC)n1`: the Potency entry is “inactive”.
For the compound `Nc1ccccc1C(=O)OC/C=C/c1ccccc1`, the Potency result is “inactive”.
The entry for `Nc1cnn(-c2ccccc2)c(=O)c1Cl` is “inactive”.
The entry for `CCc1ccccc1N` is “inactive”; for `SCc1ccccc1` it is “inactive”.
Consider `O=S1(=O)OCC2C(CO1)C1(Cl)C(Cl)=C(Cl)C2(Cl)C1(Cl)Cl` (stereo not drawn), for which the Potency entry was “inactive”.
As to `Clc1ccc(Cl)cc1`, the Potency result was “inactive”.
On to `Nn1cnnc1`, for which the Potency entry was “inactive”.
Consider `CCCCN=C=O`, for which the Potency entry was “inactive”.
For the compound `CC[C@H](C)[C@H]1O[C@]2(C=C[C@@H]1C)C[C@@H]1C[C@@H](C/C=C(\C)[C@@H](O[C@H]3C[C@H](OC)[C@@H](O[C@H]4C[C@H](OC)[C@@H](NC)[C@H](C)O4)[C@H](C)O3)[C@@H](C)/C=C/C=C3\CO[C@@H]4[C@H](O)C(C)=C[C@@H](C(=O)O1)[C@]34O)O2`, the Potency is 19.3 µM (active).
`C[C@H]1[C@@H]2Cc3ccc(O)cc3[C@@]1(C)CCN2C`: the Potency entry is “inactive”.
For `Nc1ccc(Cl)c(Cl)c1`, the Potency entry is “inactive”.
As for `CCOC(=O)CP(=O)(OCC)OCC`, the Potency result was “inactive”.

The values are drawn from PubChem BioAssay (Tox21).
